# According to PubChem BioAssay:
# Potency and affinity values are given separately. The source made the active and inactive calls. Entries that show only a call come without a potency. The rule behind the calls is not given here.
# Assay: A549 cell cytotoxicity, dose response, cytotoxicity control, plate reader, cherry-pick, antagonist series (AID 743412)
# Conditions: series mostly up to 26 µM
row,SMILES,outcome
1,CC(C)(C)c1ccc(-c2nc(-c3ccncc3)no2)cc1,inactive
2,COc1ccc2nc(-c3ccc(F)cc3)sc2c1,inactive
3,Cc1ccc(-c2csc(Nc3ccccn3)n2)cc1,inactive
4,CCCOc1ccc2cc(-c3ccccn3)c(=O)oc2c1,inactive
5,COc1cccc(-c2cc(C(=O)Nc3cccc(O)c3)no2)c1,inactive
6,CCOC(=O)c1sc(NC(=O)Nc2ccccc2F)nc1C,inactive
7,COCCn1c(C)cc(C(=O)CSc2nc3ccccc3s2)c1C,inactive
8,C[C@H](CO)N1C[C@H](C)[C@H](CN(C)C(=O)Nc2cccc3ccccc23)OCCCC[C@H](C)Oc2ccc(NC(=O)NC3CCCCC3)cc2C1=O,inactive
9,O=C(Nc1nc2ccccc2s1)c1ccc2sc([C@H]3C[C@H](O)[C@@H](CO)O3)nc2c1,inactive
10,COc1ccc(-c2csc(NC(=O)c3ccc(OCC(=O)N4CCOCC4)c(OC)c3)n2)cc1,inactive
11,c1ccc(COc2ccc(OCCCN3CCCC3)cc2)cc1,inactive
12,COC(=O)c1ccc2nc(NC(=O)C(C)(C)C)sc2c1,inactive
13,Cc1cc(C)c(Cc2c(C)nc3c(C(=O)NCc4ccco4)cnn3c2C)c(C)c1,inactive
14,O=C(c1cc(-c2ccc(Cl)cc2Cl)on1)N1CCOCC1,inactive
15,O=C(O)c1ccc(-c2noc(-c3ccccc3Cl)n2)cc1,inactive
16,O=C(Cn1ncc(Cl)c(Cl)c1=O)c1ccc2c(c1)OCCO2,inactive
17,Cc1ccc(-n2ncc3c(N4CCN(c5ccccc5)CC4)ncnc32)c(C)c1,inactive
18,Cc1ccc(-c2noc(-c3cccs3)n2)cc1,inactive
19,c1ccc(-n2nnnc2Sc2ncnc3sc4c(c23)CCCC4)cc1,inactive
20,O=C(NCCc1ccccc1)c1ccc2c(c1)OCO2,inactive

row,SMILES,outcome
1,C[C@H](CO)N1C[C@H](C)[C@H](CN(C)C(=O)Cc2ccccc2)OCCCC[C@H](C)Oc2ccc(NC(=O)Nc3ccc(C(F)(F)F)cc3)cc2C1=O,inactive
2,O=C(CN1CCOc2ccccc21)NCc1ccc(F)cc1,inactive
3,COc1ccccc1CCn1cnc(-c2ccccc2OC)c1C(C)C,inactive
4,CC(=O)N1CCCC(c2cc(C(=O)Nc3ccccc3)no2)C1 (centres undefined),inactive
5,O=C(CN1C(=O)c2ccccc2S1(=O)=O)Nc1ncc(Cl)cc1Cl,inactive
6,CC1CCCN(c2ncnc3c2cnn3-c2ccccc2)C1 (centres undefined),inactive
7,Cc1ccc(-c2cnn3c(N4CCOCC4)cc(C)nc23)cc1,inactive
8,COc1ccc(NC(=O)Nc2cccc([N+](=O)[O-])c2)cc1Cl,inactive
9,CCc1ccn2cc(-c3cc(-c4ccccc4)no3)nc2c1,inactive
10,Cc1csc(NC(=O)c2cnc3ccccc3n2)n1,inactive
11,O=C(NCCc1ccccc1)c1ccc2c(c1)OCCO2,inactive
12,O=C(Nc1ccc(Cl)c(S(=O)(=O)N2CCOCC2)c1)c1ccc2c(c1)OCCO2,inactive
13,OC1CCC(Nc2ccn3nc(-c4cccc(OCc5ccccc5)c4)cc3n2)CC1 (centres undefined),inactive
14,Cc1ccc(C(=O)CN2C(=O)c3ccccc3S2(=O)=O)cc1,inactive
15,O=c1c2c(nc3cc(-c4ccc(F)cc4)[nH]n13)CCCC2,inactive
16,O=C(Nc1ccccc1)c1cn2ccccc2n1,inactive
17,O=C(O)c1ccc(N/N=C/c2c[nH]c3ccccc23)cc1,inactive
18,COc1ccc(-n2ncc3c(N4CCC(C)CC4)ncnc32)cc1,inactive
19,COc1ccc(-n2nnnc2-c2nc3ccccc3s2)cc1,inactive
